Data reported in PubChem BioAssay AID2099 (Broad Institute, 2009).
Screen size: about 330,000 compounds; about 230 (0.07%) were called active.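 Rule for the calls: active = more than half of a compound's replicate wells show inhibition beyond 50%, single wells judged on their own value; inconclusive = some, but no more than half, of replicates pass 50% inhibition; inactive = no replicate passes 50% inhibition.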 The list comes from a sample in which actives are over-represented; it also holds similar structures and randomly drawn compounds.

Biological target: Lysine-specific demethylase 4C (Homo sapiens) (UniProt Q9H3R0)
Experiment: inhibitors of GASC-1 histone demethylase, primary screen, biochemical, fluorescence, DELFIA europium (AID 2099);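 note: signal counts dimethyl H3K9 product captured on neutravidin plate; 0% = median of DMSO wells and 100% = 0.3 times that DMSO median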
Conditions: GST-JMJD2C(1-420) H3K9me3 demethylation, at 2.35 µM, hits give high values

Chain of Lysine-specific demethylase 4C (Homo sapiens) (Q9H3R0 1-420 limits assumed): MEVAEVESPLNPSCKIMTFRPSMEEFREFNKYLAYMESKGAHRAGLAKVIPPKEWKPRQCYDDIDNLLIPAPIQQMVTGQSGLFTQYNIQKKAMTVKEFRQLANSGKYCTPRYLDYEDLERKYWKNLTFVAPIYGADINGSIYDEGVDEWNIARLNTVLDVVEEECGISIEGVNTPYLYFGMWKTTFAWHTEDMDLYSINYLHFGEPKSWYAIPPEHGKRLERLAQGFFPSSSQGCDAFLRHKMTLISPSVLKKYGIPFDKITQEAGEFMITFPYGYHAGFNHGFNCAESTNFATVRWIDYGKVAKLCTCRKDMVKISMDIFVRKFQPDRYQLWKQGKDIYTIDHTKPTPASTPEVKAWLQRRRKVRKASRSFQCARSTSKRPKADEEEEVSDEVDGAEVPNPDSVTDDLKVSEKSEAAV

inhibition, inactive:
CN(Cc1ccccc1)C(=O)C(=O)c1cn(CC(=O)N2CCCC2)c2ccccc12 11.9%
O=C(N=C1SC2CS(=O)(=O)CC2N1c1ccccc1)c1ccccc1 (configuration not stated) 1.92%
COc1ccc(Cl)cc1N(CC(=O)N/N=C/c1ccc(OCC(N)=O)cc1)S(C)(=O)=O 4.78%
CN(CCCC(=O)Nc1nccs1)S(=O)(=O)c1ccc(Cl)cc1 9.62%
C=CCN1C(=O)C(O)(CC(=O)c2ccc(Cl)cc2)c2ccccc21 (configuration not stated) -1.48%
O=C1c2ccccc2C(=O)N1CCOc1ccc(F)cc1 -6.36%
CC1CN(C(=O)CCC(=O)NCCCN2CCC(Cc3ccccc3)CC2)c2cc(Cl)ccc2O1 (configuration not stated) 2.61%
COc1cc(CN(C)Cc2nc3cc(C(F)(F)F)ccc3c(=O)[nH]2)ccc1OC(F)F -0.492%
CN(C)S(=O)(=O)c1ccc(N2CCCC2=O)c([N+](=O)[O-])c1 7.65%
C=CCc1cc(S(=O)(=O)c2ccc(O)c(CC=C)c2)ccc1O 11.5%
CCC(C(=O)Nc1ccc(C(C)C)cc1)c1ccccc1 (configuration not stated) -16%
COc1cccc2cc(C(=O)NCc3ccc(C)cc3)c(=N)oc12 0.845%
NC(=O)c1ccc(N2CCOCC2)nc1 -3.7%
CCc1ccc[n+](-c2nc([O-])sc2C=O)c1 22.8%
CCOc1ccc(S(=O)(=O)N2CCC(c3ccccc3)CC2)cc1C(=O)O -0.18%
O=C(NCc1ccccn1)c1cnc2sccn2c1=O -1.24%
CC1CCN(C(=O)/C(=C\c2ccccc2F)NC(=O)c2ccccc2)CC1 0.57%
O=S(=O)(NCCc1ccccn1)c1cc(Cl)cc(Cl)c1O 6.23%
CCC(c1nnc(SCC(=O)NNC(=O)c2ccccc2)n1Cc1ccccc1)N(C)C (configuration not stated) 24.1%
COC(C[C@@H](O)[C@H](C)[C@H](O)COCc1ccccc1)OC 13.4%
O=[N+]([O-])c1ncc(Br)cc1Nc1ccccc1 -32.6%
CC(=O)Nc1ccc(NC(=O)CCN2C(=O)C3CC=CCC3C2=O)cc1 (configuration not stated) 3.08%
C=CCSc1nc(Cc2ccc(Cl)cc2)nc2ccccc12 -13.3%
O=C(COC(=O)c1ccccc1NC(=O)c1ccco1)Nc1ccc2c(c1)OC(F)(F)O2 -7.33%
CCOc1ccc(-c2noc(CCC(=O)NC3CCCC3)n2)cc1OC 7.26%
CCCCn1c(N)c(N(CC(C)C)C(=O)c2cccc(S(=O)(=O)N3CCN(C(C)=O)CC3)c2)c(=O)[nH]c1=O -1.72%
COc1cccc(NCCC(=O)c2cccc([N+](=O)[O-])c2)c1 4.3%
